What is called inhibition is the change of the read-out against control, counted positive when it falls.

Out of some 1,400 compounds screened, about 50 (4%) were called active.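 How the source made its calls: active means mean inhibition across replicates above about 26% (limit read from the data); inactive means the rest.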 Only a sample is shown.

Sequence of Caspase-3 (Homo sapiens) (P42574 whole entry, looked up): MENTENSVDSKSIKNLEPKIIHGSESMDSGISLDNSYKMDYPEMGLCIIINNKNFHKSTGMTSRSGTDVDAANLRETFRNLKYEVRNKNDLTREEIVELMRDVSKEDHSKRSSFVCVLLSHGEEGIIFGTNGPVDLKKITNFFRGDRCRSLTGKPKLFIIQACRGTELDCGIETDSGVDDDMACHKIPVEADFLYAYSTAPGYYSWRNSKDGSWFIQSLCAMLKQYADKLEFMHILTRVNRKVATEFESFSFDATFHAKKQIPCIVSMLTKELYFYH

This assay addresses Caspase-3 (Homo sapiens) (UniProt P42574). Kind of assay: CASP3 inhibitor validation, counterassay for project on UBE2N polyubiquitination blockers, biochemical, one dose (AID 488856).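 Further: plate controls were DMSO with caspase-3 for no effect and DMSO wells lacking enzyme for full effect.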 As to conditions: Recombinant caspase-3, Caspase-Glo 3/7 luminescence, 60 min; at 20 µM; hits give high values.
On to `CCCOc1ccc(Cl)cc1Nc1nc(NCCO)nc(N2CCCC2)n1`, for which the inhibition was 6.6% (inactive). The same measure for `CC[C@@H](C)[C@@H]1CN([C@@H](C)CN2CCC[C@H]2CN2C(N)=NC[C@H]2C(C)C)C(=N)N1CCc1ccc(Cl)c(Cl)c1`: 2.5% (inactive). Regarding `C#CCOCCOCCOCCNc1nc(N2CCN(C(=O)CCCCCCCCCCNC(=O)[C@H](CCCCN)n3cc(C)nn3)CC2)nc(N2CCN(C(=O)CCCCCCCCCCNC(=O)[C@H](CO)n3cc(CCCSC)nn3)CC2)n1`, the inhibition is -3.2% (inactive). With `CCCC[C@@H]1CN=C(N)N1CCc1cc(C(F)(F)F)cc(C(F)(F)F)c1`, the inhibition is 0.9% (inactive). Take `CCN1CCN(CCNC(=O)c2ccc(/C=C3/Sc4ccccc4N(Cc4cccc(C)c4)C3=O)cc2)CC1`: the inhibition was 2.4% (inactive).

With `S=c1nc2ccccc2c2nc(-c3cccnc3)[nH]n12`, the inhibition is 16% (inactive). Then `COc1cccc(Cn2cnc3c([N+](=O)[O-])c(C)c(C)cc32)c1`, with -0.7% (inactive); and `Cc1nc(N2CCN(c3ccccn3)CC2)c2c(C)c(C(=O)Nc3ccc(F)cc3)sc2n1`, with -2.6% (inactive). Then `CN(C)CCCN(C(=O)c1ccc(S(=O)(=O)N2CCCCCC2)cc1)c1nc2cc3c(cc2s1)OCCO3`, with 1.4% (inactive).

For the compound `COc1ccc2sc(-c3ccc(S(C)(=O)=O)cc3)c(C#Cc3cncn3C)c2c1`, the inhibition is 0.2% (inactive). Then `C[C@@H](CN1CCC[C@H]1CN1C(N)=NC[C@@H]1Cc1ccccc1)N1C[C@@H](Cc2ccccc2)N(CCCC2CCCC2)C1=N`, with 1.4% (inactive). Turning to `CN(C)c1ccnc2sc3c(=O)n(Cc4ccccc4)cnc3c12`, the inhibition is -2.2% (inactive). Take `CN1CCC(CN)(N2CCN(c3ccccc3)CC2)CC1`: the inhibition was -2.2% (inactive).

Turning to `CC1CC(C)(C)n2c(O)c(N=NC(N)=S)c3cccc1c32` (stereo unspecified), the inhibition is -2.8% (inactive). Then `OCCNc1nc(Nc2ccc(Cl)c(Cl)c2)nc2ccccc12`, with -0.1% (inactive); and `C#CCOCCOCCOCCNc1nc(N2CCN(C(=O)CCCCCCCCCCNC(=O)Cn3cc(CCCCCN)nn3)CC2)nc(N2CCN(C(=O)CCCCCCCCCCNC(=O)[C@H](CO)n3cc(CCCSC)nn3)CC2)n1`, with 3% (inactive); and `NC(N)=N/N=C/c1ccc(OCc2ccc(Cl)cc2Cl)cc1`, with -1.8% (inactive). Then `NC(N)=Nc1nc(-c2ccccc2)c2cc(Cl)ccc2n1`, with -2.7% (inactive); and `N#Cc1c(-c2ccc(Cl)cc2)c2c([nH]c1=S)CCCC2`, with -1.9% (inactive). Regarding `CN1CCN(CCCNC(=O)c2ccc(/C=C3\Oc4ccccc4N(Cc4ccc(Cl)cc4)C3=O)cc2)CC1`, the inhibition was -0.4% (inactive). In the case of `CCCCN(C)CCCNC(=O)c1cc(-c2cccs2)nc2ccccc12`, the inhibition is -3.7% (inactive).

Values taken from PubChem BioAssay AID488856 (Sanford-Burnham Center for Chemical Genomics, 2010).
